What all share (assay): NCI-60 one-dose screen, 48 h (100 = growth as untreated, 0 = no growth, -100 = all killed)
Common to all, as to details: 10 µM unless noted

For assay [1], the system named is SK-MEL-2 melanoma.
The subject of assay [2] is EKVX NSCLC.
Assay [3] concerns SN12C renal.
The subject of assay [4] is UO-31 renal.
Assay [5] has as its system TK-10 renal.
Assay [6] has as its system ACHN renal.
For assay [7], the system named is CAKI-1 renal.
Assay [8] relates to A498 renal.
The test system of assay [9] is CCRF-CEM leukemia.
Assay [10] deals with MOLT-4 leukemia.
Assay [11] relates to RPMI-8226 leukemia.
In assay [12] the test system is OVCAR-8 ovarian.
The test system of assay [13] is OVCAR-5 ovarian.
The test system of assay [14] is OVCAR-4 ovarian.
Assay [15] relates to SK-OV-3 ovarian.
Assay [16] has as its system IGROV1 ovarian.
The subject of assay [17] is OVCAR-3 ovarian.
Assay [18] has as its system HS 578T breast.
Assay [19] deals with NCI/ADR-RES ovarian.
Assay [20] deals with SR leukemia.

This is part of a sample that, as a whole, favours compounds with a hit. Of some 83,000 tested, about 20% had one in any assay.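 In brief: 96-well plates, 48 h treatment, single concentration, percent growth endpoint.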 A number with no mark means an inactive call. The source made the active and inactive calls. How the source made its calls: active means growth percent below 10; inactive means the rest.

For the molecule `C#CCOc1ccc2ncnc(NCc3cccc(NC(=O)CCl)c3)c2c1`, the growth was 39.7% [8.25 µM] in assay [1]; 65.6% [8.25 µM] in assay [2]; 25.8% [8.25 µM] in assay [3]; 84.9% [8.25 µM] in assay [4]; 74.1% [8.25 µM] in assay [5]; 39.5% [8.25 µM] in [6]. Further, the growth was 73.3% [8.25 µM] in assay [7]; 77.9% [8.25 µM] in assay [8]; 4.16% [8.25 µM] (active) in [9]; 3.48% [8.25 µM] (active) in assay [10]; 21% [8.25 µM] in assay [11]; 17.2% [8.25 µM] in assay [12]. In addition, the growth in [13] was 55.3% [8.25 µM]; in assay [14], 31.6% [8.25 µM]; in assay [15], 83% [8.25 µM]; in [16] it was -68.1% [8.25 µM] (active); in assay [17] it was 24.2% [8.25 µM]; in assay [18], 50.2% [8.25 µM]. The growth in [19] was 77.7% [8.25 µM].

For the molecule `CCCN1CCN(c2ccc3nc(-c4ccc5nc(-c6ccc(OCC)cc6)[nH]c5c4)[nH]c3c2)CC1`, the growth in [1] was 78.9%; in [2], 59.1%; in assay [3], 61.2%; in assay [4] it was 87.2%; in assay [5], 69%; in assay [6] it was 34.6%. Also, the growth was 49.3% in assay [7]; 65.6% in assay [8]; -32.4% (active) in assay [9]; -0.259% (active) in assay [10]; -38.8% (active) in assay [11]; 0.816% (active) in [12]. Besides, the growth in [13] is 62%; in [14], -34.6% (active); in assay [15] it was 67.7%; in assay [16], 52.1%; in assay [17], -83.5% (active); in assay [18] it was 70.4%. Moreover, the growth in [19] is 41.7%.

On to `O=S(=O)(Nc1ccc(NS(=O)(=O)c2ccccc2)c(Cl)c1)c1ccccc1`, for which the growth in [1] is 91.6%; in assay [2] it was 106%; in [3], 102%; in assay [4], 88.7%; in [5], 100%; in assay [6], 105%. The growth in assay [7] was 92.4%; in assay [8], 113%; in assay [9], 92%; in assay [10] it was 79%; in assay [11], 90.8%; in assay [12] it was 103%. Moreover, the growth in [13] is 108%; in [14], 100%; in [15], 104%; in assay [16] it was 98.6%; in assay [17], 104%; in assay [18] it was 103%. Besides, in assay [19], the growth is 100%.

Regarding `COc1cccc(-c2nc3sccn3c2-c2ccnc(NCCCNS(=O)(=O)c3cccc(Cl)c3)c2)c1`, the growth in assay [1] was 39.8%; in assay [2], 40.6%; in [3], 45.5%; in [4], 20.4%; in assay [5] it was 71.5%; in assay [6] it was 37.5%. In addition, the growth in [7] was 25.9%; in [8], 54.4%; in assay [9] it was 18.1%; in assay [10], 9.9% (active); in assay [11] it was -9.68% (active); in assay [12], 26.3%. Also, the growth was 78.9% in assay [13]; 32.6% in assay [14]; 67.7% in [15]; 50.7% in assay [16]; 58% in assay [17]; 69.2% in [18]. The growth in [19] was 13.4%.

In the case of `O=C1CC[C@H](c2ccc(O)c3c2C(=O)[C@@H]2O[C@@H]2C3=O)c2cccc(O)c21`, the growth is 69.5% in [1]; 102% in [2]; 54.6% in assay [3]; -77.4% (active) in assay [4]; 3.89% (active) in assay [5]; -42% (active) in [6]. Also, the growth in assay [7] was 2.61% (active); in [8], 85%; in assay [9] it was -2.85% (active); in [10] it was 45.1%; in assay [20], 2.02% (active); in assay [11], -3.81% (active). Further, the growth was 43.5% in assay [12]; 99.6% in [13]; 72.4% in assay [14]; 90% in assay [16]; -9.05% (active) in assay [17]; 98.4% in assay [18]. In addition, the growth in [19] is 90%.

Regarding `CC(C)CC1C(=O)N2CCC[C@H]2C2(O)O[C@](NC(=O)C3C=C4c5cccc6[nH]c(Br)c(c56)C[C@H]4N(C)C3)(C(C)C)C(=O)N12` (some centres not stated), the growth in assay [1] was 77.4%; in assay [2], 54.6%; in assay [3] it was 40.3%; in [4], 36.2%; in [5], 54.6%; in [6], 43.6%. Besides, the growth in assay [7] was 61.1%; in assay [8], 76.5%; in assay [9], 58.3%; in [10] it was 15.9%; in assay [20], 28.6%; in [11], 11.1%. Further, the growth in assay [12] was 63.3%; in assay [13], 69.6%; in [14] it was 41%; in assay [16] it was 59%; in assay [17], 61.5%; in assay [18], 89.7%. The growth in assay [19] was 57.7%.

On to `CC(C)C1=C[C@@]23CC[C@@H]4[C@](C)(CCC[C@@]4(C)C(=O)N4CCCNCC4)[C@H]2C[C@@H]1[C@H]1C(=O)CCC(=O)[C@H]13`, for which the growth is 103% in assay [1]; 95.2% in [2]; 102% in assay [3]; 79.2% in assay [4]; 104% in assay [5]; 92.1% in [6]. Besides, the growth was 81.1% in assay [7]; 97% in assay [8]; 101% in [9]; 96.5% in assay [10]; 100% in [11]; 96.6% in assay [12]. Further, the growth in [13] was 97.9%; in assay [14], 98.8%; in assay [15], 107%; in assay [16] it was 99.2%; in assay [17], 115%; in assay [18], 106%. The growth in assay [19] is 94.9%.

For the molecule `CSc1nc(NCc2ccccc2)c(C#N)c(-c2cccc([N+](=O)[O-])c2)n1`, the growth in [1] was 102%; in assay [2], 85.4%; in assay [3], 93.2%; in assay [4], 78.3%; in assay [5] it was 124%; in assay [6] it was 95.6%. Also, the growth in assay [7] is 75.4%; in assay [8] it was 66.1%; in assay [9] it was 99.7%; in [10], 103%; in assay [11] it was 100%; in assay [12], 95%. The growth in assay [13] was 90.7%; in assay [14], 88.5%; in [15] it was 97.1%; in assay [16], 99.9%; in assay [17] it was 111%; in assay [18] it was 92%. Also, in assay [19], the growth is 95.2%.
